Test results: PubChem BioAssay (EPA / NIEHS)
Results filed as inconclusive are left out. The source made the active and inactive calls. How the source made its calls, unless noted: active means hit-call score of the fitted dose curve at least 0.9, where 1 is the maximum; inactive means score below 0.9.

Experiments:
[1] = UKN4_HCS_LUHMES_cell_viability: Viability Assessment in the University of Konstanz (UKN) Leist Lab Neurite Outgrowth Assay in human LUHMES cells (UKN4) (AID 2284232)
In short: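 Human dopaminergic-model LUHMES neurons were exposed to chemicals for 24 h after a 2-day differentiation. Viability was scored by imaging Hoechst H-33342 staining, with activity fitted in both directions relative to DMSO controls.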

[2] = UKN2_HCS_IMR90_cell_viability: Viability Assessment in the University of Konstanz (UKN) Leist Lab Neural Crest Cell Migration Assay in human induced IMR90 Pluripotent Stem Cells (UKN2) (AID 2284233);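 further: viability of neural crest cells differentiated from IMR90 iPSC measured by calcein-AM fluorescence imaging; cells exposed to compound for 24 h after a 24 h migration phase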
In short: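 Neural crest cells derived from IMR90 iPSC migrate into a stopper-free zone for 24 h in EGF/FGF medium, then are exposed to compound for 24 h. Viability assessed by calcein-AM and Hoechst staining with high-content imaging, fitted bidirectionally versus DMSO.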

[3] = CCTE_Mundy_HCI_Cortical_NOG_NeuronCount: CCTE's Neurite Outgrowth Assay in rat cortical cells for Neuron Count, Mundy Lab (AID 2284236; active means hit-call score of the fitted dose curve at least 0.9, where 1 is the maximum;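 further: neurons counted by imaging betaIII-tubulin and Hoechst stained cortical cells; cells exposed to compound for about 48 hours before fixation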)
In short: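 Read-out: neuron number by high-content imaging of betaIII-tubulin (Alexa Fluor-488) and Hoechst-labelled rat primary cortical cells.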

[4] = BSK_BT_Bcell_Proliferation: Viability Assessment in the BioMAP Diversity Plus: BT Assay for B cell Proliferation (AID 2284227); settings: primary human B cells with PBMC
Experimental: BSK_BT is a cell-based, multiplexed-readout assay that uses B cell and peripheral blood mononuclear cells, a human vascular primary cell co-culture, with measurements taken at 24 hours after chemical dosing in a microplate: 96-well plate.BSK_BT_Bcell_Proliferation is an assay component measured in the BSK_BT assay. It measures protein content, a form of viability reporter, as detected with absorbance signals by Sulforhodamine staining technology.Data from the assay component BSK_BT_Bcell_Proliferation was analyzed at the endpoint, BSK_BT_Bcell_Proliferation, in the positive analysis fitting direction relative to DMSO as the negative control and baseline of activity. […]
The levels of cell surface (or secreted, indicated by the prefix "s") biomarker endpoints were measured by ELISA. Overt cytotoxicity to cells in confluent adherent cultures (all systems other than the BT system) was assessed by measuring total protein levels using sulforhodamine B (SRB) staining in parallel cultures at the time of biomarker measurements, indicated as SRB endpoints. For proliferation assays for adherent cell types, individual cell types are cultured at sub-confluence and relative cell numbers quantified by SRB staining at time points optimized for each system (48 h: 3C and CASM3C systems; 72 h: BT and HDF3CGF systems; 96 h: SAg system). […] Plates were read after 6 h.

[5] = read-out: Interleukin 6 (IL6), IL6 (gene 3569); experiment: BSK_BT_xIL6: BioMAP Diversity Plus: BT Assay for Interleukin 6 (IL6) Biomarker Activity (AID 2284228); settings: primary human B cells with PBMC
In short: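 Human B cell/PBMC co-culture; secreted IL-6 quantified by Luminex xMAP 24 h after chemical dosing, fitted relative to DMSO. Parallel PBMC viability by Alamar Blue after 1 h pretreatment, 20 ng/mL SEB and TSST-1, 90 h incubation.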

[6] = read-out: Interleukin 17A (IL17A), IL17A (gene 3605); experiment: BSK_BT_xIL17A: BioMAP Diversity Plus: BT Assay for Interleukin 17A (IL17A) Biomarker Activity (AID 2284229); settings: primary human B cells with PBMC
In short: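 Co-culture of human B cells and PBMC, dosed for 24 h in 96-well format. Secreted IL-17A measured with Luminex xMAP; gain-direction fitting against DMSO as baseline.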

[7] = read-out: Tumor necrosis factor (Homo sapiens) (UniProt P01375); experiment: BSK_BT_xTNFa: BioMAP Diversity Plus: BT Assay for Tumor necrosis factor alpha (TNF-alpha) Biomarker Activity (AID 2284230); settings: primary human B cells with PBMC
In short: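 Endpoint derived in the positive direction versus DMSO vehicle. Cells: B cells together with PBMC, exposed 24 h before TNF-alpha in the medium was read on the Luminex xMAP platform.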

[8] = read-out: Vascular cell adhesion molecule 1 (VCAM1), VCAM1 (gene 7412); experiment: BSK_MyoF_VCAM1: BioMAP Diversity Plus: MyoF Assay for Vascular cell adhesion molecule 1 (VCAM1) Biomarker Activity (AID 2284231); settings: primary human lung fibroblasts
In short: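 Primary human lung fibroblasts (BioMAP MyoF system) dosed with chemical, VCAM-1 measured by ELISA 24 hours later. Fitted in the positive direction against DMSO; parallel SRB staining assessed cytotoxicity.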

[9] = TAMU_HCS_1.5hr_SingleDonor1434_Cytotoxicity: Cytotoxicity Assessment using High-content Screening (HCS) Fluorescent Imaging for the Texas A&M University (TAMU) 1.5-hr Human Induced Pluripotent Stem Cell (iPSC)-derived Cardiotoxicity Assay (AID 2284234; active means hit-call score of the fitted dose curve at least 0.9, where 1 is the maximum)
In short: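 Human iPSC-derived cardiomyocytes dosed at 0.2, 1, 10, 100 uM final (0.5% DMSO) for 90 min at 37 C. Hoechst 33342-stained nuclei counted by 10x high-content imaging; POD is EC10, a 10% drop in total cell count versus DMSO.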

[10] = TAMU_PeakParms_SingleDonor1434_QT: Texas A&M University (TAMU) 1.5-hr Human Induced Pluripotent Stem Cell (iPSC)-derived Cardiomyocytes Calcium (Ca+2) Flux Assay for Cardiotoxicity: QT (decay-rise ratio) (AID 2284235; active means hit-call score of the fitted dose curve at least 0.9, where 1 is the maximum)
In short: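 iPSC-derived cardiomyocytes (single donor 1434) dosed at 0.2, 1, 10, 100 uM final in 0.5% DMSO, 90 min at 37C. Ca2+ flux fluorescence decay/rise ratio; EC05 (5% increase versus DMSO) as POD, excluding beat-arrest and severe-notch data.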

Chain of Tumor necrosis factor (Homo sapiens) (P01375 whole entry, looked up): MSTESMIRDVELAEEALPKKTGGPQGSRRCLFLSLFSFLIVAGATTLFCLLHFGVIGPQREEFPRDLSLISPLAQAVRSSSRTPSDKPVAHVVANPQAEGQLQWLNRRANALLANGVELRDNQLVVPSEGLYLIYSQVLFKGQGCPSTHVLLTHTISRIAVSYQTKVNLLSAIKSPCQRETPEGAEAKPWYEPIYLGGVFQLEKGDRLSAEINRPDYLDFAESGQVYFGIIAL

## N#Cc1nn(-c2c(Cl)cc(C(F)(F)F)cc2Cl)c(N)c1S(=O)C(F)(F)F (stereo not drawn)
[1]
  outcome: inactive
[2]
  AC50: 40 µM (active)
[3]
  outcome: inactive

## COc1cnc(OC)n2nc(NS(=O)(=O)c3c(OCC(F)F)cccc3C(F)(F)F)nc12
[4]
  outcome: inactive
[5]
  outcome: inactive
[6]
  outcome: inactive
[7]
  outcome: inactive
[8]
  outcome: inactive

## CCCCOC(=O)c1ccccc1C(=O)OCCCC
[2]
  outcome: inactive
[3]
  outcome: inactive

## COC(=O)N(OC)c1ccccc1COc1ccn(-c2ccc(Cl)cc2)n1
[2]
  AC50: 90.1 µM (active)
[3]
  AC50: 0.143 µM (active)

## CO/C=C(/C(=O)OC)c1ccccc1Oc1cc(Oc2ccccc2C#N)ncn1
[2]
  outcome: inactive
[3]
  AC50: 4.67 µM (active)

## CCOc1cc(Oc2ccc(C(F)(F)F)cc2Cl)ccc1[N+](=O)[O-]
[2]
  outcome: inactive

## CCCCNC(=O)n1c(NC(=O)OC)nc2ccccc21
[1]
  outcome: inactive
[2]
  AC50: 15 µM (active)

## CCCCNC(=O)OCC#CI
[9]
  AC50: 4.75 µM (active)
[10]
  outcome: inactive

## CCOC(=O)CC(SP(=S)(OC)OC)C(=O)OCC (stereo not drawn)
[3]
  AC50: 23.9 µM (active)

## Cc1ccc(-c2c(Cl)nc(C#N)n2S(=O)(=O)N(C)C)cc1
[2]
  AC50: 0.564 µM (active)
[3]
  AC50: 50 µM (active)

## COP(N)(=O)SC (stereo not drawn)
[3]
  outcome: inactive

## CNC(=O)ON=CC(C)(C)SC
[10]
  outcome: inactive

## C=CCC1=C(C)C(OC(=O)C2C(C=C(C)C)C2(C)C)CC1=O (stereo not drawn)
[1]
  outcome: inactive

## CC(C)(C)c1ccc(CSc2cnn(C(C)(C)C)c(=O)c2Cl)cc1
[2]
  outcome: inactive
[3]
  AC50: 0.0982 µM (active)

## COP(=S)(OC)Oc1nc(Cl)c(Cl)cc1Cl
[3]
  AC50: 15 µM (active)

## C=CC1(C)OC(=O)N(c2cc(Cl)cc(Cl)c2)C1=O (stereo not drawn)
[2]
  outcome: inactive
[3]
  outcome: inactive

## CN(C)C(=S)SSC(=S)N(C)C
[2]
  AC50: 7.92 µM (active)
[3]
  AC50: 0.0469 µM (active)

## CCCCC(CC)COC(=O)c1ccccc1C(=O)OCC(CC)CCCC (stereo not drawn)
[2]
  outcome: inactive
